Experimental data from PubChem BioAssay.
Values joined by “and” are separate entries in the source; they are usually repeats but may differ in a detail not shown here. Equal entries are not always repeated. Results filed as inconclusive are left out. Active and inactive are the calls of the source.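 How the source made its calls, unless noted: active means compound that reduces growth-factor-driven endothelial tube area in a mixed cell culture, no cutoff stated; inactive means the rest.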

Key:
[1] = stimulators of insulin release from INS-1E, primary screen, cell-based, 5 mM glucose, NPC library (AID 1117329;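 active means compound raises insulin release from rat beta cells at 5 mM glucose, no numeric limit stated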); conditions: rat INS-1E insulin secretion, at 10 µM, stronger effect = higher value
[2] = growth inhibition of GSK3B-pretreated HCT116 cells – cell-based, CellTiter-Glo, 0.2 to 20 µM (AID 1117336;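 active means compounds lowering colon cancer cell viability after pretreatment blocking the GSK3B kinase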); conditions: HCT116 viability after GSK3B inhibitor, at 20 µM, stronger effect = higher value
[3] = inhibition of endothelial tube formation, primary screen, imaging, VEGF stimulated, CD31 staining, tube area, NPC library (AID 1117340); conditions: VEGF-stimulated ADSC/ECFC co-culture, at 10 µM, stronger effect = higher value
[4] = glucagon-like peptide 1 release enhancers, primary assay, NCI-H716 cell line, NPC library (AID 1117341;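 active means compound raises GLP1 secretion from the human gut endocrine cells, with no numeric limit stated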); conditions: NCI-H716 cells, at 10 µM, stronger effect = higher value
[5] = HCT116 colon cancer cell growth inhibition, primary screen, CellTiter-Glo luminescence, NPC library (AID 1117342;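 active means compounds that lower survival of HCT116 colon cancer cells in the luminescence readout, no numeric limit stated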); conditions: at 20 µM (top of the series)
[6] = CellTiter-Glo luminescent readout of SW480 viability loss, NPC library primary (AID 1117343;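 active means compounds that lower viability of the colon cancer cells in the luminescence readout, with no numeric limit stated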); conditions: CellTiter-Glo luminescence; at 20 µM (top of the series)
[7] = decreased DLD-1 cellular survival, CellTiter-Glo luminescent readout, NPC compound collection, primary HTS (AID 1117346;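 active means compounds that lower survival of DLD-1 colon cancer cells in the luminescence readout, no cutoff given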); conditions: DLD-1 viability, CellTiter-Glo luminescence; at 20 µM (top of the series)
[8] = target: 6-phosphogluconate dehydrogenase, decarboxylating (Homo sapiens) (UniProt P52209); assay: 6PGD enzyme inhibitors, primary screen, biochemical, human, recombinant enzyme, NADPH absorbance (AID 1159550;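 active means at least 20% inhibition of 6-phosphogluconate dehydrogenase activity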); conditions: recombinant 6PGD, NADPH absorbance 341 nm; at 10 µM; stronger effect = higher value
[9] = differential killing of epithelial or mesenchymal cells, primary screen, imaging, PC-3E GFP, TEM4-18 mCherry, co-culture (AID 1345086;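 active means compounds killing one labelled cell type while sparing the other, by normalised counts and ratio limits, not self-fluorescent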;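 on all read-outs here: cells exposed to compound for 72 h before imaging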;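 on red/green cell ratio (normalised): normalised mesenchymal count divided by normalised epithelial count so high means epithelial killing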); conditions: imaging cell counts, at 1 µM; for red/green cell ratio (normalised): actives lie on both sides, counts scaled to control wells, 1 = unselective
[10] = growth inhibition of DIPG glioma cells, dose response, cell-based, SU-DIPG-XIII, MIPE4.0, CellTiter-Glo, qHTS (AID 1347061; cut-off not given, nearly all actives have AC50 up to about 37 µM;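 further: cells exposed to compound for 48 hours before readout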); conditions: SU-DIPG-XIII viability, CellTiter-Glo ATP luminescence
[11] = growth inhibition of DIPG glioma cells, dose response, cell-based, JHH-DIPG-1, MIPE4.0, CellTiter-Glo, qHTS (AID 1347062; cut-off not given, nearly all actives have AC50 up to about 27 µM;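 on AC50: cells exposed to compound for two days before readout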); conditions: JHH-DIPG-1 viability, CellTiter-Glo ATP luminescence
[12] = growth inhibition of DIPG glioma cells, dose response, cell-based, SU-DIPG-IV, MIPE4.0, CellTiter-Glo, qHTS (AID 1347063; cut-off not given, nearly all actives have AC50 up to about 30 µM;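 further: compound exposure lasted 48 hours before the viability readout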); conditions: SU-DIPG-IV viability, CellTiter-Glo ATP luminescence
[13] = growth inhibition of DIPG glioma cells, dose response, cell-based, SU-DIPG-XIII, MIPE5.0, CellTiter-Glo, qHTS (AID 1347064; cut-off not given, nearly all actives have AC50 up to about 23 µM;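 on AC50: cells exposed to compound for 48 hours before the viability read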); conditions: SU-DIPG-XIII viability, CellTiter-Glo ATP luminescence
[14] = growth inhibition of DIPG glioma cells, dose response, cell-based, SU-DIPG-XVII, MIPE5.0, CellTiter-Glo, qHTS (AID 1347060; cut-off not given, nearly all actives have AC50 up to about 26 µM;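 on AC50: cells exposed to compound for 48 hours before viability readout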); conditions: SU-DIPG-XVII viability, CellTiter-Glo ATP luminescence
[15] = tested on: Aerobactin synthetase IucA (Klebsiella pneumoniae); assay: IucA aerobactin synthetase inhibitors, biochemical, Tocris library, absorbance (AID 1345561; call rule not given here;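 further: 100% = enzyme without compound and 0% = no enzyme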); conditions: purified IucA enzyme assay, absorbance (OD) read-out; stronger effect = lower value;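 tested at 8 µM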
[16] = measured here: epithelial PC-3E GFP cell survival
[17] = measured here: mesenchymal TEM4-18 mCherry cell survival

Chain of 6-phosphogluconate dehydrogenase, decarboxylating (Homo sapiens) (P52209 whole entry, looked up): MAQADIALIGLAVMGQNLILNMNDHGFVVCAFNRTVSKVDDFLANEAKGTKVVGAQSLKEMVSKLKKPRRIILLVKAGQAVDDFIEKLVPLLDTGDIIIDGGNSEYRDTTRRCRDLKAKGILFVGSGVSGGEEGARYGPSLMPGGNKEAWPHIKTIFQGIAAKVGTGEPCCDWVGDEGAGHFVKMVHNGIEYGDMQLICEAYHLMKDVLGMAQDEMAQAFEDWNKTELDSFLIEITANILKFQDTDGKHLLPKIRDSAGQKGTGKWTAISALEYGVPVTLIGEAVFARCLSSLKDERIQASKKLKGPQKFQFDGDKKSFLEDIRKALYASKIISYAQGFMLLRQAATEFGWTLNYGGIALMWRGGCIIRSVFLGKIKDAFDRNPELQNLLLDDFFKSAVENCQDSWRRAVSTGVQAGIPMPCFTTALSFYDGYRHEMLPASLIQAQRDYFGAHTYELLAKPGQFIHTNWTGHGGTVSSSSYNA

NCCCCCC(=O)O
1.21: normalised cell number [9, 17]
1.31: normalised cell number [9, 16]
inactive: insulin secretion stimulation [1] -1.3% | viability decrease [2] -23% | tube area decrease [3] 15.9% | GLP1 secretion stimulation [4] 1.1% | inhibition of viability [5] -10.8% | viability decrease (inhibition) [6] 9.9% | viability decrease (inhibition) [7] -9.4% | inhibition [8] 11.8% | red/green cell ratio (normalised) [9] 0.92 | outcome [10] | outcome [11] | outcome [12] | outcome [13]

NC(=O)N/N=C/c1ccc([N+](=O)[O-])o1
0.62: normalised cell number [9, 17]
active: viability decrease (inhibition) [6] 68.8%
0.55: normalised cell number [9, 16]
inactive: insulin secretion stimulation [1] -0.4% | viability decrease [2] 45.2% | tube area decrease [3] -17% | GLP1 secretion stimulation [4] -2.5% | inhibition of viability [5] 45.3% | viability decrease (inhibition) [7] -6.7% | inhibition [8] 5.85% | red/green cell ratio (normalised) [9] 1.13 | outcome [10]

O=c1oc2cc(O)ccc2s1
inactive: insulin secretion stimulation [1] 2.9% | viability decrease [2] -9.5% | tube area decrease [3] 11.8% | GLP1 secretion stimulation [4] -4.3% | inhibition of viability [5] -4.7% | viability decrease (inhibition) [7] 10.2% | inhibition [8] 11.7% | red/green cell ratio (normalised) [9] 0.91 and 0.99 | outcome [10] | outcome [11] | outcome [12] | outcome [13]
active: viability decrease (inhibition) [6] 3.7%
1.1 and 0.89: normalised cell number [9, 16]
1 and 0.88: normalised cell number [9, 17]

Cn1c(=O)c2c(ncn2C)n(C)c1=O
1.17: normalised cell number [9, 16]
1.14: normalised cell number [9, 17]
inactive: insulin secretion stimulation [1] 4.3% | viability decrease [2] -1.7% | tube area decrease [3] 16.4% | GLP1 secretion stimulation [4] -0.2% | inhibition of viability [5] -8.8% | viability decrease (inhibition) [6] -11.7% | viability decrease (inhibition) [7] 7.2% | inhibition [8] 8.55% | red/green cell ratio (normalised) [9] 0.97 | outcome [10] | outcome [11] | outcome [13]

COc1cnc(NS(=O)(=O)c2ccc(N)cc2)nc1
0.99: normalised cell number [9, 17]
0.87: normalised cell number [9, 16]
inactive: insulin secretion stimulation [1] 1.9% | viability decrease [2] -21.6% | tube area decrease [3] -5.6% | GLP1 secretion stimulation [4] 0.5% | inhibition of viability [5] -7.43% | viability decrease (inhibition) [6] 23.4% | viability decrease (inhibition) [7] -14.6% | inhibition [8] -8.19% | red/green cell ratio (normalised) [9] 1.15
active: AC50 [11] 2.96 µM

O=C(O)c1cccnc1Nc1cccc(C(F)(F)F)c1
active: viability decrease (inhibition) [6] 60%
inactive: insulin secretion stimulation [1] -3.1% | viability decrease [2] 13% | tube area decrease [3] 12.7% | GLP1 secretion stimulation [4] 0.6% | inhibition of viability [5] -5.9% | viability decrease (inhibition) [7] 28.2% | inhibition [8] 12.6% | red/green cell ratio (normalised) [9] 0.93 | outcome [10] | outcome [11] | outcome [12]
1.08: normalised cell number [9, 16]
1: normalised cell number [9, 17]

CCCCOc1ccc(CC(=O)NO)cc1
inactive: insulin secretion stimulation [1] 10.6% | viability decrease [2] 24.3% | tube area decrease [3] -1.4% | GLP1 secretion stimulation [4] -1.1% | inhibition of viability [5] 12.7% | viability decrease (inhibition) [6] 35.2% | viability decrease (inhibition) [7] 11.6% | inhibition [8] -6.77% | red/green cell ratio (normalised) [9] 1.05 | outcome [13]
0.59: normalised cell number [9, 16]
0.61: normalised cell number [9, 17]
active: AC50 [10] 23.5 µM | AC50 [12] 20.9 µM

CCC[C@H](N[C@@H](C)C(=O)N1[C@H](C(=O)O)C[C@@H]2CCCC[C@@H]21)C(=O)OCC
0.96: normalised cell number [9, 16] | normalised cell number [9, 17]
inactive: insulin secretion stimulation [1] 2.3% | viability decrease [2] -3% | tube area decrease [3] 14.1% | GLP1 secretion stimulation [4] -2.9% | inhibition of viability [5] 18.1% | viability decrease (inhibition) [6] 0% | viability decrease (inhibition) [7] 6% | inhibition [8] -5.32% | red/green cell ratio (normalised) [9] 1.01 | outcome [14] | outcome [13]

COC(=O)[C@@H]1[C@H]2C[C@H]3c4[nH]c5ccccc5c4CCN3C[C@@H]2CC[C@@H]1O
inactive: insulin secretion stimulation [1] 1.1% | viability decrease [2] -73.5% | tube area decrease [3] 10.7% | GLP1 secretion stimulation [4] -0.7% | inhibition of viability [5] 13.8% | viability decrease (inhibition) [6] 18.3% | viability decrease (inhibition) [7] -9.4% | inhibition [8] 2.13% | outcome [14] | outcome [10] | outcome [11] | outcome [13]

C[C@]12CC[C@@H]3c4ccc(O)cc4CC[C@H]3[C@@H]1C[C@@H](O)[C@@H]2O
inactive: insulin secretion stimulation [1] 2% | viability decrease [2] 11.1% | tube area decrease [3] -3.9% | GLP1 secretion stimulation [4] 12.5% | inhibition of viability [5] 4.67% | viability decrease (inhibition) [6] 25.1% | viability decrease (inhibition) [7] -13.7% | inhibition [8] -14.5% | outcome [13]

CC1(C)O[C@H]2CC(=O)OC[C@]23[C@H]2CC[C@@]4(C)[C@H](c5ccoc5)OC(=O)[C@H]5O[C@]54[C@]2(C)C(=O)C[C@@H]13
inactive: insulin secretion stimulation [1] 0.05% | viability decrease [2] 2.7% | tube area decrease [3] 16.3% | GLP1 secretion stimulation [4] 2% | inhibition of viability [5] -6.9% | viability decrease (inhibition) [6] -12.1% | viability decrease (inhibition) [7] -9.6% | inhibition [8] 5.47% | outcome [11] | outcome [12]

C=C[C@@]1(C)CC(=O)[C@]2(O)[C@@]3(C)[C@@H](O)CCC(C)(C)[C@@H]3[C@H](O)[C@H](OC(C)=O)[C@@]2(C)O1
inactive: insulin secretion stimulation [1] 3.6% | viability decrease [2] -20.2% | tube area decrease [3] -41% | GLP1 secretion stimulation [4] 5% | inhibition of viability [5] 17.1% | viability decrease (inhibition) [7] -16.6% | inhibition [8] 14.7% | remaining activity [15] 113%
active: viability decrease (inhibition) [6] 56.2%

CO[C@@]12[C@H](COC(N)=O)C3=C(C(=O)C(C)=C(N)C3=O)N1C[C@@H]1N[C@@H]12
inactive: insulin secretion stimulation [1] 0.2% | GLP1 secretion stimulation [4] 1.2% | inhibition [8] -2.77%
active: viability decrease [2] 106% | tube area decrease [3] 108% | inhibition of viability [5] 105% | viability decrease (inhibition) [6] 124% | viability decrease (inhibition) [7] 95.8% | AC50 [14] 0.417 µM | AC50 [11] 16.6 µM | AC50 [12] 0.469 µM | AC50 [13] 7.42 µM
